According to PubChem BioAssay:
Activity calls are given as the source filed them.

Experiments:
[1] = tested on: Plasmodium falciparum Sir2 (PF13_0152, Sir2A); test: pfSir2 binders on small-molecule microarrays, primary screen, biochemical, small-molecule microarray, 635 nm fluorescence (AID 1098); details: small-molecule microarray binding, fluorescence 635 nm; higher = more signal;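 further: score merges spot fluorescence intensity with its signal-to-noise ratio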
[2] = small-molecule microarray binders of probe aDKK1, primary screen, biochemical, biotinylated probe, 635/667 nm fluorescence (AID 1099); details: higher = more signal;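 further: score merges 667nm spot fluorescence with signal to noise across triplicate slides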
[3] = small-molecule microarray binders of probe aCHRDL2, primary screen, biochemical, biotinylated probe, 635/667 nm fluorescence (AID 1100); details: higher = more signal
[4] = splicing luciferase reporter signal modulators, primary screen, spliceosome inhibition project, cell-based, HEK293, splice +/- reporter (AID 1101); details: luminescence, 24 h, higher = more signal, called active from +8 up or from −8 down;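 further: HEK293 cells carrying a splicing-competent luciferase reporter gene; test concentration not given here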
[5] = biological target: Fibroblast growth factor 10 (Homo sapiens) (UniProt O15520); test: FGF10 binders on small-molecule microarrays, primary screen, biochemical, small-molecule microarray, 635 nm fluorescence (AID 1102); details: FGF10 binding, fluorescence 635 nm, higher = more signal
[6] = tested on: glycogen synthase kinase-3 (GSK3A per assay name; protocol says GSK3B); test: GSK3 binders on small-molecule microarrays, primary screen, biochemical, small-molecule microarray, 635 nm fluorescence, GSK3A (AID 1103); details: small-molecule microarray binding, fluorescence 635 nm; higher = more signal; further: the record names both GSK3A and GSK3B
[7] = biological target: Epidermal growth factor receptor (Homo sapiens) (UniProt P00533); test: EGFR binders on small-molecule microarrays, primary screen, biochemical, small-molecule microarray, 635 nm fluorescence (AID 1104); details: EGFR binding, higher = more signal;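 further: score merges 667 nm emission intensity with spot signal to noise over triplicate slides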
[8] = biological target: Follistatin-related protein 3 (Homo sapiens) (UniProt O95633); test: FSTL3 binders on small-molecule microarrays, primary screen, biochemical, small-molecule microarray, 635 nm fluorescence (AID 1105); details: FSTL3 binding, higher = more signal;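 further: score merges emission near 667 nm and signal to noise per printed spot across three slides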
[9] = biological target: Dickkopf-related protein 1 (Homo sapiens) (UniProt O94907); test: DKK1 binders on small-molecule microarrays, primary screen, biochemical, small-molecule microarray, 635 nm fluorescence scan (AID 1106); details: DKK1 binding, higher = more signal;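 further: score merges emission near 667 nm with signal to noise over three replicate slides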
[10] = tested on: Inhibin beta A chain (activin A); test: INHBA (activin A) binders on microarrays, primary screen, biochemical, small-molecule microarray, 635 nm fluorescence scan (AID 1107); details: small-molecule microarray binding, higher = more signal;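 further: mouse activin A protein probed at 4.33 µg/mL on printed slides; score merges bound-protein fluorescence near 667 nm with spot signal-to-noise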
[11] = tested on: Human papillomavirus type 1a protein E7 (residues 44-93); test: HPV1a E7 fragment binders on microarrays, primary screen, biochemical, small-molecule microarray, residues 44-93, 635 nm fluorescence (AID 1108); details: small-molecule microarray binding, fluorescence 635 nm; higher = more signal;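 further: E7 fragment applied at 1 µg/mL in TBST for 1 h at 4 C; score combines spot fluorescence with its signal to noise ratio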
[12] = modulators of HCV replicon luciferase signal, primary screen, HCV replication inhibitor project, Huh7 cells, luciferase reporter (AID 1109); details: 48 h, higher = more signal;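 further: huh7 hepatoma cells harbouring a luciferase neomycin HCV replicon reporter; luciferase luminescence as measure of HCV replicon replication; test concentration not given here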
[13] = biological target: Left-right determination factor 2 (Homo sapiens) (UniProt O00292); test: LEFTY2 binders on small-molecule microarrays, primary screen, biochemical, small-molecule microarray, 635 nm fluorescence scan (AID 1110); details: LEFTY2 binding, higher = more signal
[14] = biological target: Calmodulin-1 (Homo sapiens) (UniProt P0DP23); test: CALM1 binders on microarrays, EGTA buffer, profiling panel, biochemical, small-molecule microarray, Cy5-labelled CALM1 (AID 1111); details: Cy5-CALM1 binding fluorescence, higher = more signal;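 further: labelled calmodulin applied in Tris saline Tween buffer holding calcium plus EGTA and DTT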
[15] = biological target: Calmodulin-1 (Homo sapiens) (UniProt P0DP23); test: calcium-bound CALM1 binders on microarrays, profiling panel, artefact control for SMM control-protein annotation, biochemical, small-molecule microarray, Cy5-labelled CALM1, plus calcium (AID 1112); details: Cy5-CALM1 binding fluorescence, higher = more signal;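 further: score merges spot fluorescence with signal to noise from triplicate slides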
[16] = small-molecule microarray binders of probe aWnt5a, primary screen, biochemical, biotinylated probe, 635/667 nm fluorescence (AID 1113); details: higher = more signal;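 further: score merges 667 nm fluorescence intensity with signal-to-noise per printed feature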
[17] = small-molecule microarray binders of probe aShh, primary screen, biochemical, biotinylated probe, 635/667 nm fluorescence (AID 1114); details: higher = more signal;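 further: probe is biotin-labelled aShh protein from a stem cell growth factor screen; measures binding of labelled protein to compounds printed on the slide; score merges feature fluorescence at 667 nm with signal-to-noise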
[18] = small-molecule microarray binders of probe aNog, primary screen, biochemical, biotinylated probe, 635/667 nm fluorescence (AID 1115); details: higher = more signal;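 further: probe is biotinylated aNog protein used at 0.15 µg/mL for 1 h at 4 C; z-score combines 667 nm fluorescence of each spot with its signal to noise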
[19] = biological target: Torsin-1A-interacting protein 1 (Homo sapiens) (UniProt Q5JTV8); test: LAP1 binders from COS7 cell lysate, primary screen, small-molecule microarray, 635/667 nm fluorescence (AID 1116); details: COS7-hLAP1 lysate binding, 635 nm fluorescence, higher = more signal
[20] = biological target: Alpha-bungarotoxin (Bungarus multicinctus) (UniProt P60615); test: alpha-bungarotoxin binders on microarray, profiling panel, artefact control for SMM control protein annotation, biochemical, small-molecule microarray, Alexa647 label, 635/667 nm fluorescence (AID 1117); details: alpha-BTX-A647 binding fluorescence, higher = more signal
Alpha-bungarotoxin (Bungarus multicinctus), sequence (P60615 whole entry, looked up): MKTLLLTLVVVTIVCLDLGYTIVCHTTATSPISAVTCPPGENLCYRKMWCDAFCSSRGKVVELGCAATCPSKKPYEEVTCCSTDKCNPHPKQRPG

Torsin-1A-interacting protein 1 (Homo sapiens), sequence (Q5JTV8 whole entry, looked up): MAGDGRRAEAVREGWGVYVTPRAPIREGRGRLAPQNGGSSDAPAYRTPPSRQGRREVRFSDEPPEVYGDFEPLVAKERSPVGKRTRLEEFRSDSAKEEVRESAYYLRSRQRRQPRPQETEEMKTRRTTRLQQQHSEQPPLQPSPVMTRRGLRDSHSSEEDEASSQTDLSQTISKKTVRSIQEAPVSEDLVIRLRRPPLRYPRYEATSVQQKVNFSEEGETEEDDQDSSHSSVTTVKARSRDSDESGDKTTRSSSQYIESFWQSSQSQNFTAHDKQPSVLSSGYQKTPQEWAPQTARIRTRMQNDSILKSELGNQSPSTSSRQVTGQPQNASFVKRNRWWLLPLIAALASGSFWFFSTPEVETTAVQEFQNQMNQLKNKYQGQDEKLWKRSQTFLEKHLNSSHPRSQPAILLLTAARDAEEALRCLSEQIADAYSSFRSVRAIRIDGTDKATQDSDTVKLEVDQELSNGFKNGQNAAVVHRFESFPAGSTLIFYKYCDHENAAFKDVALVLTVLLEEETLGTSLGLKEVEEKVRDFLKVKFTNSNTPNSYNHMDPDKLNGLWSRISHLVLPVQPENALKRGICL
Epidermal growth factor receptor (Homo sapiens), sequence (P00533 whole entry, looked up): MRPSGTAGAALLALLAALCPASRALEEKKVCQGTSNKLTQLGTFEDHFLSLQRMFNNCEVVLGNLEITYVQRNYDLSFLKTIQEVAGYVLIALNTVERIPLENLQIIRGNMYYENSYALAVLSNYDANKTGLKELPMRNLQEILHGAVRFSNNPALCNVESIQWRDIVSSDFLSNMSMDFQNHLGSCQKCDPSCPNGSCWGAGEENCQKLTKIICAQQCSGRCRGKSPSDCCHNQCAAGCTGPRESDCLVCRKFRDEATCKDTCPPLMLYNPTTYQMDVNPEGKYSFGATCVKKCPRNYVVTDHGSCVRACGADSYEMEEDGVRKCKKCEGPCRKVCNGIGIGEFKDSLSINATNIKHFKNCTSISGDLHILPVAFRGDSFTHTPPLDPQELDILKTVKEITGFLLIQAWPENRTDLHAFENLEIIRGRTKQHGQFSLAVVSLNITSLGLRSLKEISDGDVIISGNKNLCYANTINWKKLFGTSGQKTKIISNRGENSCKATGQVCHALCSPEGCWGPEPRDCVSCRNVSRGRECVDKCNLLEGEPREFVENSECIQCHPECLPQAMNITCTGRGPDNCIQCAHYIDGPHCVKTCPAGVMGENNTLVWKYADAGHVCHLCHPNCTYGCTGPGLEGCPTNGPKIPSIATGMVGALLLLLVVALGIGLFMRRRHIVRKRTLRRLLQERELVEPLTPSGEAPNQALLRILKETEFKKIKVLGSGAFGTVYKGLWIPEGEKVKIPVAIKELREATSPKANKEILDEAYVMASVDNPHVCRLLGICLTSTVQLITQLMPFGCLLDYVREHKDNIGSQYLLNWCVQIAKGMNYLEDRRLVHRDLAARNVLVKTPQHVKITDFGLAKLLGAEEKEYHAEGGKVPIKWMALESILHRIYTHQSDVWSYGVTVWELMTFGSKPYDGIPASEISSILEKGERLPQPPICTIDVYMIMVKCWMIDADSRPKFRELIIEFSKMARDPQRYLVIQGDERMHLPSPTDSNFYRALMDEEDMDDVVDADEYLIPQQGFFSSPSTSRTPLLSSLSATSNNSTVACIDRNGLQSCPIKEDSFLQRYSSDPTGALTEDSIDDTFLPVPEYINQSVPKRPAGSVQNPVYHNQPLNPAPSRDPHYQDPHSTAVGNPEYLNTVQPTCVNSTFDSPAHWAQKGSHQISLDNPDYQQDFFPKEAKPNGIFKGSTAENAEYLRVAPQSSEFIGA
Left-right determination factor 2 (Homo sapiens), sequence (O00292 whole entry, looked up): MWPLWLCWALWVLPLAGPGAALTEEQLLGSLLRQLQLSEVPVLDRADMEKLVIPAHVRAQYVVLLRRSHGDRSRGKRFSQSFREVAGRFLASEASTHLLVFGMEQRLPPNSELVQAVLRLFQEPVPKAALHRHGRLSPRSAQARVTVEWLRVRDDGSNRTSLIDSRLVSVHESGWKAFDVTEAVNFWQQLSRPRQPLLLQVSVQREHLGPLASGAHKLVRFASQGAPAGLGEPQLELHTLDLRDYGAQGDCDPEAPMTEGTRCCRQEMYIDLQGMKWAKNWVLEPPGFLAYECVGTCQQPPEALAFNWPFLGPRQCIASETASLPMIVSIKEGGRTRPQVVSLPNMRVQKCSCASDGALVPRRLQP
Dickkopf-related protein 1 (Homo sapiens), sequence (O94907 whole entry, looked up): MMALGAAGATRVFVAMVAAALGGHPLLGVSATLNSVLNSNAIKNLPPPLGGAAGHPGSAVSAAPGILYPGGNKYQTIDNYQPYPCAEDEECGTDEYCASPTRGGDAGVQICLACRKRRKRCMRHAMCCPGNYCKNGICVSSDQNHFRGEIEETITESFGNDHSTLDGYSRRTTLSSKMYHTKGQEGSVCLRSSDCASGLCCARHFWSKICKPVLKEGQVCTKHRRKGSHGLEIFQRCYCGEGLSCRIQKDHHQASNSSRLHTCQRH
Fibroblast growth factor 10 (Homo sapiens), sequence (O15520 whole entry, looked up): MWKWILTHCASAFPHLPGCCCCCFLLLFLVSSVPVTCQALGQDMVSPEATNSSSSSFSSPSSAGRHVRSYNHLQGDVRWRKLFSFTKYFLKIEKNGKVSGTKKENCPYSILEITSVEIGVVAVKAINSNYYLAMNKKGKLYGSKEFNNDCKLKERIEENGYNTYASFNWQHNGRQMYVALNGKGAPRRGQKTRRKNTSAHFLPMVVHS
Follistatin-related protein 3 (Homo sapiens), sequence (O95633 whole entry, looked up): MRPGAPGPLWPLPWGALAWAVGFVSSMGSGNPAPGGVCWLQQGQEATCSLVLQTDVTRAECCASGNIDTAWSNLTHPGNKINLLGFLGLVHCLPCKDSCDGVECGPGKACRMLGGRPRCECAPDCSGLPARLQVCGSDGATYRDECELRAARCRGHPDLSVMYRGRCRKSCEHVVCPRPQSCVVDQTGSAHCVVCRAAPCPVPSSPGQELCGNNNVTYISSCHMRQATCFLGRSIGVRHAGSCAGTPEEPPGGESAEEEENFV

Row | Compound | composite z-score [1] | composite z-score [2] | composite z-score [3] | z-score [4] | composite z-score [5] | composite z-score [6] | composite z-score [7] | composite z-score [8] | composite z-score [9] | composite z-score [10] | composite z-score [11] | z-score [12] | composite z-score [13] | composite z-score [14] | composite z-score [15] | composite z-score [16] | composite z-score [17] | composite z-score [18] | composite z-score [19] | composite z-score [20]
1 | Cc1ccc(S[C@]2(C(=O)NC3CC3)CC(=O)N(Cc3cc(C(F)(F)F)cc(C(F)(F)F)c3)[C@@H]2c2ccc(CO)cc2I)cc1 | 1.8 | 0.679 | -0.525 | 0.0986 (inactive) | 0.126 | 0.322 | -0.141 | 0.484 | -0.0211 | 1.15 | 0.769 | -1.67 | -0.175 | 0.102 | -0.213 | 0.472 | -0.19 | 1.65 | 0.0541 | 0.665
2 | CC(C)CNC(=O)[C@@]1(C)c2ccccc2C(=O)N(Cc2cc(F)cc(C(F)(F)F)c2)[C@H]1c1ccc(CO)cc1 | 0.972 | -0.162 | 0.35 | 0.451 (inactive) | 0.398 | 0.729 | 0.181 | 0.379 | 0.343 | 0.938 | 1.35 | -0.732 | 0.0867 | 0.0765 | 0.0987 | -0.17 | 0.0639 | 0.341 | 1.98 | 0.884
3 | CCN(CC)c1ccc(N2CC=CC34O[C@@H]5C=CCOC(=O)[C@@H]5[C@H]3C(=O)N(CCO)[C@@H]4C2=O)cc1 (stereo not given in full) | 1.47 | -0.0117 | 0.54 | 0.0206 (inactive) | -0.938 | -0.562 | -1.66 | -0.952 | -1.51 | -0.292 | -0.73 | 0.466 | -2.26 | -0.97 | 0.266 | -0.25 | 0.0756 | -0.338 | 0.422 | -1.29
4 | CC(C)CNC(=O)[C@@H]1c2ccccc2C(=O)N(Cc2ccccc2Cl)[C@H]1c1ccc(CO)cc1 | 1.29 | 0.495 | 0.959 | 0.587 (inactive) | -0.765 | 0.729 | -0.519 | -0.644 | -1.17 | -0.114 | 1.07 | -0.249 | -1.09 | 0.0642 | -0.116 | -0.244 | -0.0813 | -0.0769 | 1.69 | -1.39
5 | C=C(COC)/C(=C/C[C@H](OC(=O)c1ccncc1)c1ccc(OCCO)cc1)c1cc(C(=O)OC)ccc1OC | 0.674 | 0.17 | 0.118 | -0.767 (inactive) | 1.47 | 0.32 | -0.0503 | 0.967 | 0.8 | 1.04 | 1.42 | -1.66 | 0.431 | 0.579 | -0.467 | 0.0077 | 0.157 | 0.484 | 1.18 | 1.23
6 | COc1cc2c(cc1O)C(c1ccc(CN3CCCC3)cc1)N(Cc1cccc(OC(F)(F)F)c1)CC2 (stereo not given) | 1.02 | 0.422 | 0.414 | -2.59 (inactive) | 0.15 | 0.213 | 0.576 | 0.81 | 0.36 | 1.44 | 0.743 | -3.63 | 0.629 | -0.0262 | -0.664 | -0.203 | -0.0522 | 0.0583 | 0.62 | 1.61
7 | CCCCC(O)C1C=CC2C(=O)N(C)C(=O)C2N1Nc1ccccc1 (stereo not given) | 0.236 | 0.304 | 0.411 | 0.94 (inactive) | 0.191 | -0.0703 | -0.319 | 0.0934 | -0.8 | 1.24 | 1.18 | -0.413 | -0.431 | 0.259 | 0.032 | 0.0044 | -0.301 | -0.0683 | 1.02 | 0.27
8 | O=C1c2ccccc2[C@@]2(Cc3ccccc3N(Cc3ccccc3)C2=O)[C@H](c2ccc(CO)cc2)N1Cc1ccccc1 | 1.45 | 0.617 | 0.819 | 1.18 (inactive) | -0.74 | -1.37 | -0.949 | -0.604 | -0.868 | 0.58 | 0.145 | -0.173 | -1.09 | -0.73 | 0.242 | -0.236 | -0.153 | -0.36 | -0.516 | -0.114
9 | COC(=O)[C@@]1(Cc2ccc(OC)cc2)[C@@H]2[C@@H](CC(=O)[C@H]2CC(=O)C(=O)N2CCCC2)CN1C(=O)c1ccccc1 | 1.66 | 2.76 | 1.21 | -2.69 (inactive) | 1.44 | 1.07 | 0.725 | 0.868 | 0.823 | 0.846 | 0.43 | -1.83 | 0.352 | 2.05 | 1.02 | 1.31 | 2.68 | 2.97 | 2.12 | 1.49
10 | COCCOC(=O)N1C(=O)[C@@]2(c3cc(C#Cc4ccc(OC)cc4)ccc31)[C@H](C(=O)Nc1nc3ccccc3s1)[C@H]1C(=O)O[C@H](c3ccccc3)[C@H](c3ccccc3)N1[C@@H]2c1ccccc1OCCO | 0.655 | -0.0582 | -0.149 | -2.03 (inactive) | 0.517 | 0.731 | 0.29 | 0.909 | 0.534 | 0.629 | 0.773 | -1.43 | 0.615 | 1.5 | 0.747 | -0.299 | -0.138 | -0.7 | 0.188 | 0.968
11 | COC(=O)[C@H](Cc1ccc(O)cc1)N1CC2=CCCC=C[C@@H]2[C@H]1[C@H](O)Cc1ccccc1 | 0.751 | -0.301 | -0.538 | -1.07 (inactive) | 0.477 | -0.159 | 0.72 | 0.255 | 0.0139 | 0.493 | -0.615 | -0.798 | 0.45 | -0.197 | -0.757 | -0.157 | -0.138 | -0.292 | 0.0548 | 0.0212
